Bioassay records (PubChem)
Pf growth 96h: inhibits malaria parasite growth, 96 h | P. falciparum luciferase reporter growth, 96 h | Potency, µM (top dose mostly 28.7 µM), without a hit: at the top dose activity change, negative = inhibition, actives largely listed as inhibitors | 320,000 compounds, 6.9% hits | AID 504834; note: potency is the fitted concentration of half-maximal effect; % is set by controls: 0 for no effect and ±100 for the full control effect
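Two-generation exposure (96 h) targets delayed-death phenotype. Reporter parasites carrying integrated firefly luciferase, in red cells at 2% hematocrit and 0.05% parasitemia final, kept at 37 C, 5% CO2; luminescence loss indicates inhibition.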
Cycloheximide cs: counter-screen hit for Shiga toxin inhibitors, cycloheximide; cell reporter, cycloheximide protein synthesis inhibition counterscreen; max response, %; 300,000 compounds, 12% hits; AID 2314; in the data active = max response mostly above about 13%, no sharp cut-off; inactive = mostly below about 14%; note: read at 38.3 µM for the half of the compounds with a filed dose; 0% is about no effect
Pf growth 48h: inhibits P. falciparum growth in the first generation, 48 h; P. falciparum luciferase growth in erythrocytes, 48 h; AID 504832; Potency, µM (top dose mostly 28.7 µM), for inactives: at the highest dose activity change, negative = inhibition, hits mostly inhibitors; 310,000 compounds, 5.9% hits; note: potency is the fitted concentration of half-maximal effect; % is set by controls: 0 for no effect and ±100 for the full control effect
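Compounds are pin-transferred into medium, infected erythrocytes (2% hematocrit, 0.1% parasitemia final) are added, and plates sit one parasite generation at 37 C in 5% CO2. Detection reagent is then added and luminescence measured.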
Shiga toxin inh: Shiga toxin inhibition; Vero cells, Shiga toxin protein synthesis inhibition reporter; 290,000 compounds, 9.2% hits; inhibition, % at 38.7 µM; in the data active = inhibition mostly above about 28%, no sharp cut-off; inactive = mostly below about 43%; note: 0% is about no effect
LmPK inhibitor: inhibitors of Leishmania mexicana pyruvate kinase. Q27686. purified LmPK, Kinase-Glo ATP luminescence, 1 h. Potency, µM (doses to about 57.5 µM), for inactives: at the top dose activity change, negative = inhibition, hits mostly inhibitors. 290,000 compounds, 0.37% hits; note: potency is the fitted concentration of half-maximal effect; % is set by controls: 0 for no effect and ±100 for the full control effect
Target sequence (Q27686 whole entry, looked up): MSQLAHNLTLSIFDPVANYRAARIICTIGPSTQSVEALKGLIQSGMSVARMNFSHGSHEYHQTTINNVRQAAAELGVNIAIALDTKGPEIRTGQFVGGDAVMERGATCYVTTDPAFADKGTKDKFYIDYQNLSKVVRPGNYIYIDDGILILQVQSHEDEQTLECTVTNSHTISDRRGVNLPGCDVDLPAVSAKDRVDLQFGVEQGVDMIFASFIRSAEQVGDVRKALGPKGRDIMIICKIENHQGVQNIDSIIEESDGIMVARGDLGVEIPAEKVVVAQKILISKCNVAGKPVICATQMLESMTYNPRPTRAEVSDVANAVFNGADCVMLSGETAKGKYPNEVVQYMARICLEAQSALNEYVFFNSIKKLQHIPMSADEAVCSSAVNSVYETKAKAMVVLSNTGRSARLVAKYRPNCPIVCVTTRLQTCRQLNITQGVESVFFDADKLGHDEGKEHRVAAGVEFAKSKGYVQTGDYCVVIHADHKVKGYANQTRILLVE
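qHTS format; LmPK 0.1 nM; substrates PEP 0.5 mM and ADP 0.1 mM. One-hour room-temperature incubation, then coupled luciferase luminescence; 0.5 nM enzyme wells mark activation.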
Active calls of the source: *. Only some compounds are listed: those with a hit (about 22% of all), similar ones and a draw of the others. Unless noted, calls come from the whole dose curve; as a rule, active = well fitted inhibition curve with a large enough effect; inconclusive = small, poorly fitted or top-dose-only effect, or another doubt; inactive = no such curve, though single readings can be large or run the other way.

O=C(Nc1ccc(CN2CCOCC2)cc1)c1ccc(-c2cccc([N+](=O)[O-])c2)o1 was read as Pf growth 96h 2.6µM*, Cycloheximide cs 15, Pf growth 48h inconclusive, Shiga toxin inh 3 and LmPK inhibitor 1%.
O=C(Nc1ccc(N2CCOCC2)cc1)c1cccc(S(=O)(=O)N2CCCCC2)c1 was read as Cycloheximide cs 7, Pf growth 48h -30%, Shiga toxin inh -17 and LmPK inhibitor 4%.
`CCC(C)C(NC(=O)c1ccccc1NC(=O)c1ccc(C)cc1)C(=O)O` (configuration not stated) gave Pf growth 96h -3%, Cycloheximide cs 55*, Pf growth 48h inconclusive, Shiga toxin inh 94* and LmPK inhibitor 5%.
`Cc1nc2sccc2c(=O)n1N` gave Pf growth 96h -10%, Cycloheximide cs -3, Pf growth 48h 12%, Shiga toxin inh 5 and LmPK inhibitor 6%.
`C=CC[n+]1cccc(-c2cc3ccc(C)cc3[nH]2)c1` gave Pf growth 96h 5.2µM*, Cycloheximide cs -2, Pf growth 48h inconclusive, Shiga toxin inh 18 and LmPK inhibitor -4%.
Screening COc1ccc(/C=C/C(=O)N[C@@H](C)C(=O)O)cc1 returned Pf growth 96h 7%, Cycloheximide cs -5, Pf growth 48h -2%, Shiga toxin inh 6 and LmPK inhibitor -4%.
For COc1ccccc1NC(=O)Nc1ccnn1C1CCN(C(=O)c2cscn2)CC1 the results were Pf growth 96h inconclusive, Cycloheximide cs 32*, Pf growth 48h -16%, Shiga toxin inh 29 and LmPK inhibitor 9%.
For CC(=O)Nc1cc[n+](C(C)C(=O)c2ccc(Cl)cc2)cc1 (configuration not stated) the results were Pf growth 96h 36%, Cycloheximide cs 5, Pf growth 48h inconclusive, Shiga toxin inh -2 and LmPK inhibitor 2%.
CCOC(=O)C1CCN(C(=O)c2ccc(S(=O)(=O)Nc3ccccc3OC)cc2)CC1 was read as Pf growth 96h 12µM* and Pf growth 48h inconclusive.
CCOc1ccccc1N1CCN(C(=O)c2cc(-c3cccnc3)nc3c(Cl)cccc23)CC1 was read as Pf growth 96h 4%, Cycloheximide cs -3, Pf growth 48h 3.3µM*, Shiga toxin inh -2 and LmPK inhibitor 2%.
For CC(C)OCCCN1C(=O)c2ccccc2C1C(=O)NC1CCCCC1 (configuration not stated) the results were Pf growth 96h 1%, Cycloheximide cs -2, Pf growth 48h 0%, Shiga toxin inh -17 and LmPK inhibitor -3%.
For Cc1n[nH]c(C)c1CN(C)C(=O)c1cc(COc2ccc(F)c(F)c2)on1 the results were Pf growth 96h 3%, Cycloheximide cs 10, Pf growth 48h 25%, Shiga toxin inh 11 and LmPK inhibitor 9%.
`CC(=O)N1CCN(S(=O)(=O)c2cccc(C(=O)Nc3ccccc3N3CCOCC3)c2)CC1` gave Pf growth 96h inconclusive, Cycloheximide cs -2, Pf growth 48h -24%, Shiga toxin inh 20 and LmPK inhibitor 2%.
`CCn1c(SCCOc2ccc(Cl)cc2)nnc1-c1cccs1` gave Pf growth 96h 9.3µM*, Cycloheximide cs -5, Pf growth 48h inconclusive, Shiga toxin inh -15 and LmPK inhibitor 4%.
Screening COc1ccc2[nH]c3c(c2c1)CCN1C(=O)N([C@@H](C)C(=O)NCc2ccc(C)cc2)C(=O)[C@]31C returned Pf growth 96h inconclusive, Cycloheximide cs -2, Pf growth 48h inconclusive, Shiga toxin inh -8 and LmPK inhibitor -11%.
CCCc1nc2ccccc2c(=O)n1N was read as Pf growth 96h -31%, Cycloheximide cs -3, Shiga toxin inh -4 and LmPK inhibitor -6%.
O=C(CSc1nnc(NC(=O)c2ccccc2F)s1)NCc1ccco1 was read as Pf growth 96h 174%, Cycloheximide cs 35*, Pf growth 48h 118%, Shiga toxin inh 79* and LmPK inhibitor -6%.
For COc1ccc(/C=C/C(=O)Nc2ccccc2Cl)cc1S(=O)(=O)N1CCOCC1 the results were Pf growth 96h 10µM*, Cycloheximide cs 15, Pf growth 48h 10µM*, Shiga toxin inh -1 and LmPK inhibitor 2%.
Screening O=C(Nc1nc2cc(Cl)ccc2s1)C1CCCN(S(=O)(=O)c2cccc3cccnc23)C1 (configuration not stated) returned Pf growth 96h 12µM*, Cycloheximide cs -3, Shiga toxin inh 23 and LmPK inhibitor 1%.
For CC1CCN(CC(=O)N2CCN(c3ccccc3)CC2)CC1 the results were Pf growth 96h -8%, Cycloheximide cs -1, Pf growth 48h -3%, Shiga toxin inh -7 and LmPK inhibitor -9%.
`CCOc1ccc(N(C(=O)C2CCCO2)C2C=CS(=O)(=O)C2)cc1` (configuration not stated) gave Pf growth 96h 101%, Cycloheximide cs -1, Pf growth 48h 14%, Shiga toxin inh -4 and LmPK inhibitor 3%.
CCCCNC(=O)CCNS(=O)(=O)c1ccc(Br)cc1 was read as Pf growth 96h 15%, Cycloheximide cs 4, Pf growth 48h 21%, Shiga toxin inh -7 and LmPK inhibitor 7%.
CCOC(=O)c1c(S(=O)(=O)N2CCN(c3ccc(C(C)=O)cc3)CC2)c(C)n(C)c1C was read as Pf growth 96h 15%, Cycloheximide cs 2, Pf growth 48h -22%, Shiga toxin inh -2 and LmPK inhibitor -7%.
`CC(C)=CCN1CCN(CCC2=C(C)CCCC2(C)C)CC1CCO` (configuration not stated) gave Pf growth 96h -14%, Cycloheximide cs -2, Pf growth 48h 13µM*, Shiga toxin inh -5 and LmPK inhibitor 2%.
Screening Cc1cccc2c1-c1sc(C(=O)N3CCCCC3)cc1CO2 returned Pf growth 96h inconclusive, Cycloheximide cs 30*, Pf growth 48h 99%, Shiga toxin inh 41* and LmPK inhibitor 3%.
For C/C(=N\NC(=O)c1c[nH]c2ccccc12)c1ccc(C)s1 the results were Pf growth 96h -16%, Cycloheximide cs 25*, Pf growth 48h inconclusive, Shiga toxin inh 38 and LmPK inhibitor -4%.
Screening O=C(Nc1ccc(N2CCN(C(=O)c3ccc(Cl)cc3)CC2)cc1)c1cccs1 returned Pf growth 96h -29%, Cycloheximide cs 0, Pf growth 48h inconclusive, Shiga toxin inh -2 and LmPK inhibitor -4%.
Cc1ccc2c(CN3CCN(CCO)CC3)cc(=O)oc2c1 was read as Pf growth 96h 30%, Cycloheximide cs -2, Pf growth 48h 12%, Shiga toxin inh 4 and LmPK inhibitor 1%.
O=S(=O)(NCCSc1ccccn1)c1ccc(Br)cc1 was read as Pf growth 96h 20%, Cycloheximide cs 5, Pf growth 48h -11%, Shiga toxin inh -13 and LmPK inhibitor 5%.
`O=C(Nc1ccc(C(=O)NCCCN2CCN(c3ccccc3)CC2)cc1)C1=CSCCO1` gave Pf growth 96h 34%, Cycloheximide cs 6, Pf growth 48h inconclusive, Shiga toxin inh 2 and LmPK inhibitor -8%.
Screening Cc1nc(-c2ccccn2)nc(N(C)c2ccccc2)c1Cl returned Pf growth 96h 1.2µM*, Cycloheximide cs 20, Pf growth 48h 1.7µM*, Shiga toxin inh 22 and LmPK inhibitor -2%.
`CC1CC(C)(C)Nc2ccc(OC(=O)c3ccco3)cc21` (configuration not stated) gave Pf growth 96h -12%, Cycloheximide cs 49*, Pf growth 48h inconclusive, Shiga toxin inh 121* and LmPK inhibitor 8%.
